HEK293 viab: cell viability loss counter-screen; HEK-293-SNCA-luc viability, GF-AFC fluorescence, 24 h; Potency, µM (top dose mostly 57.1 µM), inactives show at the top dose activity change, negative = cytotoxicity, actives largely listed as cytotoxic; actives 0.12% (n = 150,000); AID 1671193;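 further: potency means the concentration at half of the fitted maximal effect; 0% = DMSO-treated cells and -100% = medium-only wells without cells; nearly all actives have a fitted effect of over 30% in size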
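Cytotoxicity counterscreen: after 24 h compound treatment of genome-edited SNCA-luciferase HEK-293 cells, live-cell protease substrate GF-AFC read by fluorescence after 30 min; activity scaled between DMSO (0%) and medium-only (-100%), curves Hill-fitted.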
SNCA expr inhib: inhibitors of alpha-synuclein (SNCA) gene expression; HEK-293 SNCA-luciferase knock-in, luminescence, 24 h; Potency, µM (top dose mostly 57.2 µM), inactives show at the top dose activity change, negative = inhibition, usual class: inhibitors; actives 0.17% (n = 140,000);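 further: potency means the concentration at half of the fitted maximal effect; plate controls were DMSO cells for no effect and cell-free wells for full effect; nearly all actives have a fitted effect of over 45% in size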
IP6K1 inh: blocks human inositol hexakisphosphate kinase 1. actives 0.81% (n = 140,000). IP6K1 kinase, ADP-Glo luminescence, 2 h; hits give low values. activity change, % (series mostly up to about 58 µM). Q92551; in the data active means activity change below about -25%; further: on the % scale 0 is the no-effect control and ±100 the full control effect
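ADP-Glo luminescence measures ADP made by human IP6K1 during a 2 h RT reaction with ATP/IP6 (mix at 1.3 mM/130 uM); top library doses 57.5 and 19.1 uM final.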
KDM5B inhibitor: inhibitors of human KDM5B histone demethylase; Q9UGL1; KDM5B demethylase, FDH-coupled NADH fluorescence (FDH is formaldehyde dehydrogenase); Potency, µM (top dose mostly 57.7 µM), actives largely listed as inhibitors; actives 2.6% (n = 220,000); AID 1347165; further: potency means the concentration at half of the fitted maximal effect; 0% is about no effect; nearly all actives have a fitted effect of over 70% in size
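Here, H3K4me3 peptide (12.5 µM in substrate mix) is demethylated by KDM5BΔAP, 200 nM final, after 10 min compound exposure. Formaldehyde product is coupled through FDH (0.25 U/mL in mix) to NADH fluorescence; 30-min ΔRFU feeds dose-response curves.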
* marks the source's active call; other numbers are inactive results; i = inactive; u = inconclusive; x = no result shown; [ ] = remark or other dose. Shown are actives, neighbours in structure and some others; about 2.9% of the full set was active somewhere. Unless noted, the call rests on the fitted dose curve; in most records, active means well fitted curve in the direction sought with a large enough effect; inconclusive means small, poorly fitted or top-dose-only effect, or another doubt; inactive means no such curve, though single readings can be large; an effect the other way counts as inactive or inconclusive.

SMILES | HEK293 viab | SNCA expr inhib | IP6K1 inh | KDM5B inhibitor
O=C(Nc1ccc(Cl)cc1)c1nc2c(o1)CCN(Cc1ccc3c(c1)CCO3)CC2 | -16%[87.6 µM] | -20%[87.6 µM] | 6 | 32µM*
Cc1nc2scc(CC(=O)N3CCOCC3)n2c(=O)c1-c1cc(C)n(-c2ccc(F)cc2)n1 | 8% | -1% | -20 | u
CC1(C(=O)NCc2ccco2)CN(Cc2ccccc2)Cc2ccc(N3CCOCC3)nc21 (centres undefined) | -30% | u | 26 | 16µM*
COC[C@@H]1CN(c2ncccn2)C[C@H]1C(=O)NCC(F)(F)F | -8% | -14% | 0 | 20µM*
COC(=O)C(=O)CC(=O)c1ccc(C)s1 | x | x | x | i
COC(=O)[C@@H]1Cc2ncn(Cc3ccc(Cl)cc3)c2CN1Cc1cccs1 | -13%[87.6 µM] | -22%[87.6 µM] | -8 | 28µM*
Cc1ccc(-c2cc3c(nc2-c2ccccc2)nc(C(=O)NCCN(C)C)n3C)cc1 | -22%[87.6 µM] | 8%[87.6 µM] | 9 | i
Cc1nn(S(=O)(=O)c2ccc(Cl)cc2)c(C)c1S(=O)(=O)N1CCCCCC1 | 15% | -1% | -10 | u
COC(=O)CNC(=O)c1nc(C(C)(C)C)c2ccccn12 | 14%[87.6 µM] | 37%[87.6 µM] | -8 | 126µM*
O=C(Nc1ccc(Cl)nc1)c1ccn2cncc2c1 | 6%[87.6 µM] | 48%[87.6 µM] | 7 | i
CCn1ncc(C(=O)N[C@@H]2CN(c3ccccn3)C[C@H]2CN(C)C)c1C | -12% | 14% | 5 | 32µM*
COC(=O)c1cccnc1-n1c(=O)c2cccnc2n(CC(=O)Nc2c(C)cc(C)cc2C)c1=O | -7% | 12% | 18 | i
Cc1cc(C)cc(C(=O)NC(Cc2ccccc2)C(=O)N2CCN(c3ccccn3)CC2)c1 (centres undefined) | -1% | 2% | 10 | 25µM*
C[S+](=O)([O-])NC1CCCN(c2ccc3nnc(-c4ccccc4)n3n2)C1 (centres undefined) | x | x | 5 | x
CCc1nnc(NC(=O)c2nc(S(=O)(=O)Cc3cccc(C)c3)ncc2Cl)s1 | 20µM* | u | -4 | i
Cc1nc2c(s1)C[C@]1(C)CCC([C@H](C)C(=O)N3CCOCC3)[C@H](O)[C@H]1[C@@H]2C (some centres undefined) | 3%[87.6 µM] | 37%[87.6 µM] | -10 | i
Cc1ccc(Nc2ccnc(N3CCC(NC(=O)c4ccc(Cl)nc4)CC3)n2)cc1 | -9% | 6% | -11 | x
C=CCNC(=O)[C@@H]1Cc2cn(Cc3cc(C)on3)c3cccc(c23)[C@H](CC(C)C)N1 | u | u | -15 | u
COCCNC(=O)c1cc(-c2ccc(OC)cc2)nc2c1c(C)nn2-c1ccccc1 | 5% | 271% | -4 | u
COc1ccc(-c2cc(C(=O)NC3CC3)c3c(C4CCCNC4)noc3n2)cc1 (centres undefined) | 6% | 10% | -3 | 79µM*
COCc1ccc2c(c1)c(OC(C)(C)C(=O)NCc1ccncc1)nn2Cc1ccccc1 | 2% | 29% | 2 | i
c1ccc(Nc2cc3c(cn2)NCCN(Cc2ccsc2)C3)cc1 | -14%[87.6 µM] | 0%[87.6 µM] | -17 | 35µM*
C1CCC(c2nc(CCOCC3CCOCC3)no2)NC1 (centres undefined) | -1% | -5% | 12 | 32µM*
CCN(C(=O)CC1COc2ccc(C(=O)N(C)C)cc2N1C)C1CC1 (centres undefined) | -3% | 10% | -6 | i
Cc1noc(C)c1[S+](=O)([O-])N1CCC2(CC1)CC(=O)c1ccccc1O2 | -2% | 6% | 11 | 20µM*
SMILES | HEK293 viab | SNCA expr inhib | IP6K1 inh | KDM5B inhibitor
c1cc(-c2ccnc3nc(C4CCCCC4)nn23)ccn1 | -4% | 35% | -6 | 32µM*
COc1ccc(-c2cc3c(ccn3C(C)C)c(C(=O)NCc3c(C)cc(C)[nH]c3=O)n2)cc1 | -3% | -1% | 7 | 25µM*
CN(C)C[C@@H]1CN(c2ccccn2)C[C@H]1NC(=O)c1ccc2c(c1)OCO2 | -13% | 10% | 13 | 28µM*
CCc1noc(-c2cccn3c(CNC(=O)c4ccccn4)nnc23)n1 | 15% | 12% | 14 | 25µM*
COc1ccc(C(=O)Nc2ccc(-c3noc([C@@H]4CCCN4Cc4ccccc4C)n3)cn2)cc1 | -29% | u | -5 | 32µM*
Cc1ccnn1CCC(=O)Nc1nn(C)c2cccc(N3CCOCC3)c12 | -4% | -32% | 13 | 28µM*
O=C(C1CCN(C(=O)N2CC3CC(C2)[C@H]2CCCC(=O)N2C3)CC1)N1CCN(c2ccccn2)CC1 (some centres undefined) | -3% | 5% | 12 | 25µM*
CCCOc1ccccc1C(=O)N1CCc2onc(-c3ccccc3)c2C1 | -14% | 7% | 0 | i
CCCN(CC1CC1)C(=O)c1ccc2c(c1)C(O)CCCCCN2CCOC (centres undefined) | -10% | 1% | -2 | u
COc1ccccc1-c1ccnc(-n2ncc(C(=O)NCCc3cccnc3)c2C2CC2)n1 | 1% | 90% | -6 | 32µM*
CC(C)OCCNc1nccc(C2(c3ccccc3Cl)CCNCC2)n1 | u | -6% | -16 | u
Cc1cccc(OC(=O)c2snnc2C)c1C | -7% | -8% | -18 | i
O=C1COc2ccc(N3CCCC3)nc2CN1Cc1ccccc1 | -3%[87.6 µM] | -10%[87.6 µM] | -3 | 35µM*
Cn1ncc2c(C(=O)NCc3ccc(F)cc3F)cc(-c3ccccc3F)nc21 | x | x | 1 | x
O=C1NC2(CCN(Cc3ccsc3)C2)COc2ccccc21 (centres undefined) | -4%[87.6 µM] | 34%[87.6 µM] | 23 | 35µM*
COc1ccccc1-c1nc(C(=O)N2CCN(c3ncccn3)CC2)n2ccccc12 | 3% | u | -19 | u
Cc1ccc(-c2nn(CCC(=O)NN3CCOCC3)c(=O)c3ccccc23)cc1 | x | x | x | i
CCc1ccc(NC(=O)c2cc3n(n2)CC(c2ccc4c(c2)OCO4)OC3)cc1 (centres undefined) | 1% | -20% | -1 | 32µM*
CCc1noc(-c2cccn3c(CNC(=O)c4ccc(F)cc4)nnc23)n1 | -1% | -22% | 11 | 25µM*
Cc1ccc(C(=O)/C=C/c2c(C)n[nH]c2C)cc1C | x | x | x | i
COc1ccccc1-c1noc(-c2nnn3c2COC(c2ccc(Cl)cc2)C3)n1 (centres undefined) | -10% | -26% | -1 | u
Cc1ccc(NC(=O)C2CC(=O)N(c3n[nH]c4cccc(F)c34)C2)c(C)c1 (centres undefined) | 10% | -2% | -11 | 22µM*
CCc1cccc2c(C(CC(=O)N3CCCC3)c3ccc(Cl)c(Cl)c3)c[nH]c12 (centres undefined) | -13% | -22% | 23 | i
O=C1CCN(CC(O)C(F)(F)F)c2ccccc2CN1Cc1ccccc1 (centres undefined) | x | x | -6 | x
COCCNc1nccc(C2(c3ccccc3Cl)CCNCC2)n1 | -23% | 11% | 5 | 22µM*
C[S+](=O)([O-])NC1CCN(Cc2cccc(-c3ccc(F)c(F)c3)c2)CC1 | x | x | 17 | x
Clc1ccc(CN2CCC3(CC2)CC(Cc2ccccc2)=NO3)cc1 | -5% | u | -7 | i

Bioassay records deposited in PubChem BioAssay by National Center for Advancing Translational Sciences (NCATS).
